Experimental data published in the supplement of paper PMC10849652.
About 8,800 targets were measured; listed, in parts, are those with a hit and a random draw of the rest. About 0.5% of all pairs of compound and target were hits.

Compound: C#Cc1cccc(Nc2ncnc3cc(OCCOC)c(OCCOC)cc23)c1 [erlotinib]
Assay: log2 fold change, soluble protein after heating vs DMSO (PISA); higher = thermal stabilisation; K562 lysate, 10 uM; active = over 0.2 and 3.5 SD of the protein, either way, in both replicates (recomputed)
Method in brief: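 The values are log-two fold changes in thermal stability compared with solvent controls and come from duplicates. They were obtained by TMTpro 16plex LC-MS/MS, with channel sums equalised, on the supernatant after 21,000xg for 90 min. That supernatant came from crude K562 extract at 1 mg/mL protein treated with 10 μM compound for 30 min, heated for 3 min across 48°C-58°C, pooled and brought to 0.5% NP-40 at 4°C.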

Chain of UniProt Q99797 (Q99797 whole entry, looked up): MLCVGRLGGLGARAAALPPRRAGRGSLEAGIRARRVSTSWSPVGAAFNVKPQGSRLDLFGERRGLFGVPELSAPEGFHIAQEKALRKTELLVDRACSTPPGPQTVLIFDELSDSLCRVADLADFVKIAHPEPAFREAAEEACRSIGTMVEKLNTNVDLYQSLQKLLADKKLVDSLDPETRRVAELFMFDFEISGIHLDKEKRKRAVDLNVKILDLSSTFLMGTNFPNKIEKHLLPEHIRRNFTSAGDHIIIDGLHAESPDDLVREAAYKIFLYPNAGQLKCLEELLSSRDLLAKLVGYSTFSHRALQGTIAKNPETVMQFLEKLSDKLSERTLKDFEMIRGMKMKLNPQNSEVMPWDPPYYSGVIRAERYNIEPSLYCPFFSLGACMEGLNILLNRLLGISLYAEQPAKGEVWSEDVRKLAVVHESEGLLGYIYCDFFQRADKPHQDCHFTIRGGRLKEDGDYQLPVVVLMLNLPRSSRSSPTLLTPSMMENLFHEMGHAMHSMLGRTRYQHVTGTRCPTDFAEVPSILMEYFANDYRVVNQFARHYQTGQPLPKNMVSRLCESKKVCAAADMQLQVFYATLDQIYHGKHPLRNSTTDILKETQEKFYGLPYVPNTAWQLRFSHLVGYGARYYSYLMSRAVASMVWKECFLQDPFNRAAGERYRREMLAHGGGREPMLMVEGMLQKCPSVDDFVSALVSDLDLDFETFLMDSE
Chain of UniProt Q15058 (Q15058 whole entry, looked up): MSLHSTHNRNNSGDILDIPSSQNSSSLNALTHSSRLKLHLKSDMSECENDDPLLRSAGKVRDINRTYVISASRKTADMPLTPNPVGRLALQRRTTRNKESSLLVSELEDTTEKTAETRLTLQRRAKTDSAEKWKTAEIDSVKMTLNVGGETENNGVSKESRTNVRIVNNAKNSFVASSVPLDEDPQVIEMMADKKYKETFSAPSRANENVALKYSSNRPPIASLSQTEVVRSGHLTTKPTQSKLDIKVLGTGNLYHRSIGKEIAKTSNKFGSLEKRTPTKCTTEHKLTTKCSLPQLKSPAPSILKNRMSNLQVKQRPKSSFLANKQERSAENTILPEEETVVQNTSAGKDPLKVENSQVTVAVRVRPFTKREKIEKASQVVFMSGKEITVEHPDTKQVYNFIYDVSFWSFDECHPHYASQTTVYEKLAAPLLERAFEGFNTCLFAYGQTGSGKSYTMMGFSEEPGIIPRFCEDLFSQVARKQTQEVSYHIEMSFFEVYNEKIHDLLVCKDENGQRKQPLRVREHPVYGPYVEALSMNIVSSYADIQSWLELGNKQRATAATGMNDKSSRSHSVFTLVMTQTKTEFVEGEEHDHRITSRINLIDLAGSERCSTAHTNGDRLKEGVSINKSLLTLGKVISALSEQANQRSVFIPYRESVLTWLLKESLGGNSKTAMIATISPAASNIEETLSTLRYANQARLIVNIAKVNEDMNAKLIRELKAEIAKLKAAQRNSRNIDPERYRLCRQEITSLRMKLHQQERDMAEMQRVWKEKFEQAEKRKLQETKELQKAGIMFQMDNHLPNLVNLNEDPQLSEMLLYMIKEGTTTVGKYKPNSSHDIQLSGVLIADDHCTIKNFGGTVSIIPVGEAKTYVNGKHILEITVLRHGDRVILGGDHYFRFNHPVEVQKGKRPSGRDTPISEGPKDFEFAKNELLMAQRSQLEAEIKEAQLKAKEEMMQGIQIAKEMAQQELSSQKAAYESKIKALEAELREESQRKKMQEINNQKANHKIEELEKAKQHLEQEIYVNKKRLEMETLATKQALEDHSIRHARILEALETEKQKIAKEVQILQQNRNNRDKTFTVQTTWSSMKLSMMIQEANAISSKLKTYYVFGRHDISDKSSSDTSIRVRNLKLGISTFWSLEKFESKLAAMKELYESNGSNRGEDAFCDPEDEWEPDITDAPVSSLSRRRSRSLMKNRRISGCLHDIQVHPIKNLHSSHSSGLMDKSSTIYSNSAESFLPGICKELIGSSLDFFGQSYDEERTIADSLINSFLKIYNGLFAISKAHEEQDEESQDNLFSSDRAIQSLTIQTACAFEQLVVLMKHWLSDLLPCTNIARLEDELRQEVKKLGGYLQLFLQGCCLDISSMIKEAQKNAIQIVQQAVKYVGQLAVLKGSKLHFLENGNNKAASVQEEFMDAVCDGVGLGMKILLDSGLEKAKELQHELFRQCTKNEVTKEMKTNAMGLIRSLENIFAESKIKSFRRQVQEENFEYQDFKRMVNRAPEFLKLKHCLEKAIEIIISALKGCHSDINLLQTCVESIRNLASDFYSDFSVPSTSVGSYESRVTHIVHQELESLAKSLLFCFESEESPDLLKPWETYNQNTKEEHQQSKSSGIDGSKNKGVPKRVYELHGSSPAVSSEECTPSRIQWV
Chain of UniProt Q15334 (Q15334 whole entry, looked up): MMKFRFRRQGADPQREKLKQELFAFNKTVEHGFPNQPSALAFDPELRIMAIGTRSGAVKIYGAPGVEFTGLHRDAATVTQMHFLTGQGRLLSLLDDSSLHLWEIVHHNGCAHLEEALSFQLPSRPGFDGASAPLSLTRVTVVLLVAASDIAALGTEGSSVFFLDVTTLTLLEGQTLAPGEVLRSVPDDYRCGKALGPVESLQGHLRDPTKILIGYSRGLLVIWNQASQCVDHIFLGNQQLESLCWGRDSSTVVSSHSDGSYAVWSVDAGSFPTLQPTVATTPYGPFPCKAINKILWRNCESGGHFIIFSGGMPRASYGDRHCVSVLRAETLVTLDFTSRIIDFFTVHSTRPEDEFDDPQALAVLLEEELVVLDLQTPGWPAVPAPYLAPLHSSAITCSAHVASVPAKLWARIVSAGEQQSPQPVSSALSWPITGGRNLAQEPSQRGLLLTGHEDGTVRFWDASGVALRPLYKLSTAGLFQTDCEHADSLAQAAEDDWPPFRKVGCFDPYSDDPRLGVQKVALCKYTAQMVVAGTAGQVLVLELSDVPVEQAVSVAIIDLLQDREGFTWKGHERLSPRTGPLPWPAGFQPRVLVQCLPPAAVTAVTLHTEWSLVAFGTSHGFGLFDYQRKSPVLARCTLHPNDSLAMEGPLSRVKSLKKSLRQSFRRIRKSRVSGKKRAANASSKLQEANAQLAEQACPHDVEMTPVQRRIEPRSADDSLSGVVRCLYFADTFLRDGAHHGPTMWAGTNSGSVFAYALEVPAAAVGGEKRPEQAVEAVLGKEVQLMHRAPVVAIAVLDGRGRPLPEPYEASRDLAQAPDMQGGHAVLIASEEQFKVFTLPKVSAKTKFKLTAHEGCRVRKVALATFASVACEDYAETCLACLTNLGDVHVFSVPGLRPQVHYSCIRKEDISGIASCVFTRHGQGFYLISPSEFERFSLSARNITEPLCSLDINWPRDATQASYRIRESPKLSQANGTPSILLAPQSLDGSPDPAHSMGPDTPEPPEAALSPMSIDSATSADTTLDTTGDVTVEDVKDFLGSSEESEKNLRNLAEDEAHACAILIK
Chain of UniProt Q68D91 (Q68D91 whole entry, looked up): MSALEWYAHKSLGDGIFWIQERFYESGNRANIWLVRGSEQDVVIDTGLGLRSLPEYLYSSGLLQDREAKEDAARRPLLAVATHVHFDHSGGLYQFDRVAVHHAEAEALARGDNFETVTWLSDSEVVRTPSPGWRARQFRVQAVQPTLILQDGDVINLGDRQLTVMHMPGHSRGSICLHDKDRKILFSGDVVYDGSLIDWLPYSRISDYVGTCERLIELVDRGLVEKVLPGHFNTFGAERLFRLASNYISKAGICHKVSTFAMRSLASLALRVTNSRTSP
Chain of UniProt Q16644 (Q16644 whole entry, looked up): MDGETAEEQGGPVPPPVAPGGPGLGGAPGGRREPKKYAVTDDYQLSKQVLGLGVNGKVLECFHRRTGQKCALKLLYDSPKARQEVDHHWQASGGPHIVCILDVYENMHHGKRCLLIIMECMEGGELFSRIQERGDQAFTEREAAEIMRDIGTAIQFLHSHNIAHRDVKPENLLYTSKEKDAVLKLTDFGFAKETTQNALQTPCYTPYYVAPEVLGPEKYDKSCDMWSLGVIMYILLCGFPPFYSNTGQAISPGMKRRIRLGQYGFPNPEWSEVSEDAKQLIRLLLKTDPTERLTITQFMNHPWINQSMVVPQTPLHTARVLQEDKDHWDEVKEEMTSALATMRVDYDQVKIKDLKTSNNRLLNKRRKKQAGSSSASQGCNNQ
Chain of UniProt Q8WVR3 (Q8WVR3 whole entry, looked up): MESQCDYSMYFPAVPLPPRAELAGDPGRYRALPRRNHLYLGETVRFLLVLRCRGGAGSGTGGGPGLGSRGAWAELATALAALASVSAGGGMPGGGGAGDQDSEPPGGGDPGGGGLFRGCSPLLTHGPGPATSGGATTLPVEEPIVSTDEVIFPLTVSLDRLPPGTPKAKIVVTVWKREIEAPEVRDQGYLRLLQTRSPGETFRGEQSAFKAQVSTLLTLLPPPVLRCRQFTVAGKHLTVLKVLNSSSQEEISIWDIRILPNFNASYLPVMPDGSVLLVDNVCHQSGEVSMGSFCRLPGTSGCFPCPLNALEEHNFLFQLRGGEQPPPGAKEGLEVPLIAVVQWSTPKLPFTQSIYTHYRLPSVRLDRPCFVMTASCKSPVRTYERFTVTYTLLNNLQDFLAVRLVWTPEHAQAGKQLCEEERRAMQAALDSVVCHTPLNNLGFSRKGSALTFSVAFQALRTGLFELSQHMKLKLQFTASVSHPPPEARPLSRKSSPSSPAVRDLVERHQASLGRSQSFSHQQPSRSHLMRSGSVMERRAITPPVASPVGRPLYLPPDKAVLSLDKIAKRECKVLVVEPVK
Chain of UniProt O95297 (O95297 whole entry, looked up): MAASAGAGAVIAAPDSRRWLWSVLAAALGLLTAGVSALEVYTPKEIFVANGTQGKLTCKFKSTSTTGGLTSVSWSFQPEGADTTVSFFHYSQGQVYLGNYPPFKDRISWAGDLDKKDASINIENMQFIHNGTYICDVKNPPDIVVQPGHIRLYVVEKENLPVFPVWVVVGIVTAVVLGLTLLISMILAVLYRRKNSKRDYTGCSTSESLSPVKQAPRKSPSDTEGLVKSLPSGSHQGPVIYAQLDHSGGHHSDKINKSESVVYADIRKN
Chain of UniProt O95777 (O95777 whole entry, looked up): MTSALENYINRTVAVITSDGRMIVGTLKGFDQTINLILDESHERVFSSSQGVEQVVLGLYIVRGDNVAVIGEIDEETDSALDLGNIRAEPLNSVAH

log2 fold change, inactive:
KIF4A (UniProt O95239) 0.015
MBLAC2 (UniProt Q68D91) -0.052
MAP2K1 (UniProt Q02750) 0.016
MIPEP (UniProt Q99797) -0.048
LARS (UniProt Q9P2J5) 0.021
LSM8 (UniProt O95777) -0.034
MAP2K7 isoform 4 (UniProt O14733) -0.042
MAPKAPK3 (UniProt Q16644) -0.007
LARP4B (UniProt Q92615) -0.019
MAPK6 (UniProt Q16659) -0.004
MAP11 (UniProt Q8WVR3) 0.013
MICB, A0A140T979 0.022
LPCAT1 (UniProt Q8NF37) 0.056
METTL7A (UniProt Q9H8H3) 0.029
MAP4K4 isoform 3 (UniProt O95819) -0.003
LLGL1 (UniProt Q15334) 0.036
MAP3K4 (UniProt Q9Y6R4) 0.051
KIF14 (UniProt Q15058) 0.031
LAGE3 (UniProt Q14657) 0.028
KMT2A isoform 3 (UniProt Q03164) -0.022
LUZP1 (UniProt Q86V48) -0.074
MRPL15 (UniProt Q9P015) 0.037
MPZL1 (UniProt O95297) -0.057
